Only some compounds are listed: those with a hit (about 19% of all), similar ones and a draw of the others.
Pf growth 96h: P. falciparum growth inhibition at 96 hour, primary screen for plastid delayed-death inhibitors. P. falciparum luciferase reporter growth, 96 h. Potency, µM (doses to about 28.7 µM), inactives show at the top dose activity change, negative = inhibition, most hits filed as inhibitors. 320,000 tested, 6.9% active; note: potency is the fitted concentration of half-maximal effect; % is set by controls: 0 for no effect and ±100 for the full control effect
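Plates of compound plus infected erythrocytes (2% hematocrit, 0.05% parasitemia final) incubate 96 hours, 37 C, 5% CO2. Detection reagent added; reduced luminescence from the parasites' luciferase reporter flags inhibition.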
Shiga inhibitor: blocks Shiga toxin action in Vero cells; 290,000 tested, 9.2% active; Vero cells, Shiga toxin protein synthesis inhibition reporter; inhibition, % at 38.7 µM; in the data active = inhibition mostly above about 28%, no sharp cut-off; inactive = mostly below about 43%; note: 0% is about no effect
SARS PLP yeast: inhibitors of SARS-CoV papain-like protease in yeast; AID 485353; Potency, µM (series often up to 32.9 µM), for the others: at the highest dose activity, positive = growth rescue, hits mostly activators; S. cerevisiae expressing SARS-CoV PLpro, growth rescue; 330,000 tested, 0.19% active; calls by dose curve; note: potency is the fitted concentration of half-maximal effect; 0% is about no effect; nearly all actives have a fitted effect of over 55% in size
AMA1 RON2 block: inhibitors of Plasmodium falciparum AMA1-RON2 interaction; AID 720542; Potency, µM (top dose mostly 58.2 µM), for the others: top-dose activity change, negative = inhibition, actives largely listed as inhibitors; AlphaScreen AMA1-biotinylated RON2 peptide binding; 360,000 tested, 0.2% active;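 note: potency is the fitted concentration of half-maximal effect; 0% = vehicle wells and -100% = peptide control; nearly all actives have a fitted effect of over 45% in size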
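AMA1 (3D7) with his tag at 25 nM final met compounds first, then biotinylated RON2 peptide at 25 nM; detection used donor plus acceptor beads, 10 µg/mL apiece, read by AlphaScreen after 30 min at room temperature.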
Cycloheximide cs: counter-screen for Shiga toxin inhibitors: cycloheximide protein synthesis inhibition | cell reporter, cycloheximide protein synthesis inhibition counterscreen | AID 2314 | max response, % | 300,000 tested, 12% active; in the data active = max response mostly above about 13%, no sharp cut-off; inactive = mostly below about 14%; note: read at 38.3 µM for the half of the compounds with a filed dose; 0% is about no effect
Pf growth 48h: inhibits P. falciparum growth in the first generation, 48 h; P. falciparum luciferase growth in erythrocytes, 48 h; Potency, µM (doses to about 28.7 µM), without a hit: at the highest dose activity change, negative = inhibition, hits mostly inhibitors; 310,000 tested, 5.9% active; AID 504832; note: potency is the fitted concentration of half-maximal effect; % is set by controls: 0 for no effect and ±100 for the full control effect
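Erythrocytes infected with P. falciparum carrying an integrated firefly luciferase reporter (2% hematocrit, 0.1% parasitemia final) were exposed to compounds in RPMI 1640 with 0.5% Albumax at 37 C, 5% CO2. Growth inhibition was scored as reduced luminescence.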
Active calls of the source: *; i = inactive; ? = inconclusive; nt = no result given; + = active, no number. Unless noted, calls come from the whole dose curve; as a rule, active = well fitted curve in the direction sought with a large enough effect; inconclusive = small, poorly fitted or top-dose-only effect, or another doubt; inactive = no such curve, though single readings can be large; an effect the other way counts as inactive or inconclusive.

SMILES | Pf growth 96h | Shiga inhibitor | SARS PLP yeast | AMA1 RON2 block | Cycloheximide cs | Pf growth 48h
COc1ccccc1-n1cnc2cc(NCc3ccccn3)ccc21 | -22.2% | 112.8* | -6.3% | -23.8% | 37.6* | ?
O=C(CSc1nc(Nc2ccccc2)nc(N2CCOCC2)n1)Nc1ccc2c(c1)OCCO2 | nt | -22.7 | -1.2% | -16.5% | -4.2 | 9.28µM*
CCCCCCC(O)(c1ccc(OC)cc1)C(CN1CCOCC1)c1ccccc1 (stereo not drawn) | 10.4µM* | 21.2 | -7.5% | 9.6% | 7.9 | 1.85µM*
COc1ccc(-c2cnc(OC(C)(C)C)nc2OC(C)(C)C)cc1OC | nt | -11.5 | -0.8% | -1.9% | -3.4 | 10.4µM*
CCn1c(/C=C/c2ccc(F)cc2)nc2ccccc2c1=O | ? | nt | -5.3% | 6.7% | 1.4 | ?
COc1cccc(CCN2C(=O)CCC3=C2CCC3=O)c1 | nt | nt | nt | -1.9% | nt | nt
Nc1cc(N)nc(SCc2ccccc2Cl)n1 | nt | nt | nt | -9.9% | nt | nt
Cc1cc(OCC(=O)Nc2ccc(S(=O)(=O)N3CCN(C)CC3)cc2)cc(C)c1Cl | 11.6% | -13.0 | -1.0% | -18.1% | -3.7 | ?
CCOC(=O)Cn1cnc2c(nnn2-c2cccc(OC)c2)c1=O | 9.7% | 4.4 | -0.7% | -11.7% | 18.5 | 3.0%
Cc1ccc(CNC(=O)Cn2ccc3cc(S(=O)(=O)N4CCCC4)ccc32)o1 | 33.6% | -1.9 | 0.8% | 3.5% | 0.4 | -1.8%
COc1ccc(NC(=O)CSCc2ccccc2C)cc1 | 176.7% | 64.9* | 3.6% | 1.1% | 54.4* | 52.8%
CSc1nc(N)c2c3c(sc2n1)CN(C)CC3 | 4.65µM* | 12.6 | 1.3% | -4.9% | 0.8 | nt
Clc1ccccc1CO/N=C1\CCCc2nonc21 | ? | 17.3 | 5.5% | 40.5% | 15.2* | -3.2%
Cc1sc(NC(=O)c2ccco2)c(C(c2cccnc2)N2CCCC2)c1C (stereo not drawn) | 10.4µM* | 15.3 | -31.5% | -4.3% | 17.8 | 11.7µM*
COc1ccccc1NC(=O)c1ccccc1-c1nc(-c2ccccc2OC)no1 | nt | 24.2 | 0.6% | -4.2% | 21.5* | ?
Cc1ccc2c(c1)-c1cc(C)ccc1C2=O | nt | nt | nt | 3.6% | nt | nt
CCOC(=O)C1(CCCc2ccccc2)CCN(C(=O)CCn2cnnn2)CC1 | 38.3% | 33.3 | -0.4% | -4.6% | 6.0 | -7.8%
COc1cc(-c2[nH]ncc2CN(C)Cc2cc(C)[nH]n2)cc(OC)c1OC | ? | -5.3 | 0.0% | 69.9% | -0.7 | -17.4%
COc1cccc(CN=C2Nc3ccccc3CS2)c1 | i | 77.1* | -0.8% | 1.6% | 54.1* | i
O=C(CSc1nc(-c2ccccc2)cs1)NCCN1C(=O)CSC1=O | 94.2% | 38.2 | 6.7% | 8.2% | 30.0* | 47.5%
Cc1ccc(-c2nc(-c3ccncc3)no2)c(Cl)c1 | -29.4% | nt | 1.5% | 11.9% | 34.8* | 93.4%
COc1cccc(CCN2CCC(CNS(=O)(=O)c3cc(-c4cc(C)no4)ccc3OC)CC2)c1 | 10.4µM* | -0.8 | -2.4% | -10.6% | 1.7 | 4.15µM*
COc1cccc(N(C(=O)Cn2nnc(-c3ccc(C)cc3)n2)C(C(=O)NC(C)(C)C)c2c[nH]c3ccccc23)c1 (stereo not drawn) | 2.33µM* | -7.2 | -1.2% | ? | -1.1 | 11.7µM*
Cc1ccc(/C=N/NC(=O)c2ccoc2C)s1 | 69.8% | + | -13.9% | 2.7% | 70.0* | 92.4%
CCCCN1C(C)=CC(=C2C(=O)c3ccccc3C2=O)C=C1C | -17.9% | 44.7 | -2.1% | 8.4% | 9.9 | 300.0%
SMILES | Pf growth 96h | Shiga inhibitor | SARS PLP yeast | AMA1 RON2 block | Cycloheximide cs | Pf growth 48h
CCN(CC)S(=O)(=O)c1ccc(NC(=O)c2cccs2)cc1 | ? | 0.6 | 0.8% | -11.0% | 16.2 | -11.7%
O=C(C1CCCN(Cc2ccccc2F)C1)N1CCc2ccccc2C1 (stereo not drawn) | 1.3% | -11.8 | 0.1% | 7.5% | 1.8 | 19.6%
O=c1[nH]c(N/N=C/c2ccc(O)cc2)nc2ccccc12 | -16.7% | 64.5* | -7.2% | 40.3% | 35.9* | -28.0%
Cc1ccc(C(c2cc(Br)ccc2O)N2CCSCC2)cc1 (stereo not drawn) | 14.7µM* | nt | -26.2% | -11.5% | nt | 9.28µM*
CCN(C(=O)N1CCOCC1)c1ccccc1C | 6.57µM* | 18.5 | -4.7% | 7.5% | -1.6 | 0.0%
Cc1ccc(OCc2nnnn2-c2ccccc2)cc1 | ? | 38.7 | 15.2% | 19.7% | -1.1 | 17.3%
COCCN(C(=O)CSc1nnc(-c2ccccc2F)o1)c1c(N)n(Cc2ccccc2)c(=O)[nH]c1=O | nt | nt | nt | -4.0% | nt | nt
N#Cc1ccccc1CSc1nnc(Cc2ccccc2)o1 | ? | 52.6* | -0.5% | 17.0% | 21.4* | 4.9%
Cc1cccn2c(CNCCc3ccccn3)c(C(=O)N3CCOCC3)nc12 | 13.1µM* | 17.0 | 6.9% | 119.4% | 5.8 | ?
Cc1ccc(C)c(N2CCN(C(=O)c3cc4ccccc4oc3=O)CC2)c1 | 9.28µM* | -5.3 | -0.4% | -3.0% | -1.6 | nt
c1ccc(-c2ccc3ncccc3n2)cc1 | nt | nt | nt | 7.3% | nt | nt
O=C(Nc1ccccc1)Nc1ccccn1 | 76.9% | 59.8* | -10.6% | -3.2% | 32.6* | 147.0%
